Laboratory results taken from PubChem BioAssay.
For part of these data: Entries with a potency or affinity are not part of this list. Active and inactive are the calls of the source.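 The calls were made as follows, unless noted: active = dose curve with midpoint inside tested range, moderate steepness, plateau gap beyond fit error, low compound glow and bead-link interference; inactive = the rest.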

Legend:
[1] = target: Cell division control protein 42 homolog (Homo sapiens) (UniProt P60953); experiment: inhibition of fluorescent GTP binding to constitutively active Cdc42 – biochemical, multiplex bead flow cytometry, Bodipy-FL-GTP, dose response (AID 1333;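 active = fitted half-maximal concentration within the tested dose range, moderate curve steepness, a statistically real signal drop, and little compound fluorescence or tag-binding interference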)
[2] = target: Cell division control protein 42 homolog (Homo sapiens) (UniProt P60953); experiment: inhibition of fluorescent GTP binding to wildtype Cdc42 – biochemical, multiplex bead flow cytometry, Bodipy-FL-GTP, dose response (AID 1334;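 active = fitted half-maximal concentration within the tested range, moderate curve steepness, significant signal drop, and little compound fluorescence or bead-linkage interference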); conditions: bead-based flow cytometry, Bodipy-FL-GTP binding to GST-Cdc42; at 100 µM (top of the series) unless noted
[3] = target: GTPase HRas (Homo sapiens) (UniProt P01112); experiment: Ras wt fluorescent GTP loading blockade – biochemical, wildtype, multiplex bead flow cytometry, dose response (AID 1335;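 active = fitted half-maximal concentration within 10 nM to 100 µM, steepness 0.5 to 2, significant signal drop, low assay interference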); conditions: bead-based flow cytometry, Bodipy-GTP binding to GST-Ras; at 100 µM (top of the series) unless noted
[4] = tested on: Ras-related protein Rab-7a (dog), GTP binding; experiment: blockers of fluorescent GTP binding to Rab7 – biochemical, wildtype, multiplex bead flow cytometry, dose response (AID 1336; call rule not given here)
[5] = target: Ras-related C3 botulinum toxin substrate 1 (Homo sapiens) (UniProt P63000); experiment: inhibition of wildtype Rac1 nucleotide loading – biochemical, multiplex bead flow cytometry, dose response (AID 1340); conditions: GST-Rac1 beads, Bodipy-FL-GTP binding; at 100 µM (top of the series) unless noted
[6] = target: GTPase HRas (Homo sapiens) (UniProt P01112); experiment: blockade of GTP loading onto mutant Ras – biochemical, activated mutant, multiplex bead flow cytometry, dose response (AID 1341;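 active = dose-response curve with midpoint inside the tested range, moderate steepness, significant amplitude and little compound fluorescence or bead-attachment interference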;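 also: GST-tagged constitutively activated Ras mutant immobilized on beads and multiplexed with other GTPases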)

Cell division control protein 42 homolog (Homo sapiens), sequence (P60953 whole entry, looked up): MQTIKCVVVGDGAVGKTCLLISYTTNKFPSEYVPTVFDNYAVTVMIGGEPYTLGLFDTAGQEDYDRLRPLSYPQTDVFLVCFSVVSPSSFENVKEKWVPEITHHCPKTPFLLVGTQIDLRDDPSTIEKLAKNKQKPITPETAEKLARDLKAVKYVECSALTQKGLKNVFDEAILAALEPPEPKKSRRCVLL
GTPase HRas (Homo sapiens), sequence (P01112 whole entry, looked up): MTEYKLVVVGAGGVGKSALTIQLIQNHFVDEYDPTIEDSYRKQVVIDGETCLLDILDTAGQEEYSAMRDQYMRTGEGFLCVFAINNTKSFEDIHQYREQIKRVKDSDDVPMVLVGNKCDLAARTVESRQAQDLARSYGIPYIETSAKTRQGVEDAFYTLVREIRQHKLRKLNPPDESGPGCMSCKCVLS

Compound | outcome [1] | fluorescence, percent of control (lower = inhibition) [2] [%] | GTP binding, percent of control [3] [%] | outcome [4] | GTP binding signal, raw median fluorescence (lower = inhibition) (MCF (arbitrary fluorescence units)) [5] | outcome [6]
O=C(NCCc1c[nH]c2ccccc12)c1cccc(S(=O)(=O)Nc2ccccc2Cl)c1 | inactive | 32.1 | 71.4 | inactive | 175 | inactive
COc1ccc(-c2csc(NC(=S)NC(=O)c3cccs3)n2)cc1OC | inactive | 36.6 | 78.1 | inactive | 176 | inactive
Cc1n[nH]c(=S)c2nn(-c3ccccc3)c(C)c12 | inactive | 47.4 | 63.6 | inactive | 188 | inactive
Cc1cccc(Nc2nc(NCc3ccco3)c3ccccc3n2)c1 | inactive | 39.2 | 54.7 | inactive | 142 | inactive
CCOC(=O)N1CCC(NC(=O)c2ccc3nc4ccccc4c(=O)n3c2)CC1 | inactive | 97.6 | 122 | inactive | 152 | inactive
Cc1nnc(-n2ncc(C#N)c2N)c2nn(-c3cccc(Cl)c3)c(C)c12 | inactive | 62.8 | 76.8 | inactive | 198 | inactive
Cc1ccc2nc(CSc3nc(C)cc(C)c3C#N)[nH]c2c1 | inactive | 35.3 | 77.6 | inactive | 242 | inactive
COc1cc(/C=N/NC(=S)Nc2cccnc2)cc(OC)c1O | inactive | 31.8 | 72 | inactive | 163 | inactive
COc1ccc(CNC(=O)C2CC(=O)N(c3ccc(OCC(=O)N4C(C)CCCC4C)cc3)C2)cc1 (stereo not given) | inactive | 106 | 177 | inactive | 183 | inactive
COc1ccc(C(=O)Nc2nc3ccccc3[nH]2)cc1S(=O)(=O)N1CCOCC1 | inactive | 32.9 | 73.9 | inactive | 197 | inactive
COc1ccc2o/c(=N/NC(=O)c3cccs3)c(C(N)=O)cc2c1 | inactive | 28.1 | 64.4 | inactive | 160 | inactive
Cc1cc(C)n2nc(C(=O)N3CCCC(CNS(=O)(=O)c4cccs4)C3)cc2n1 (stereo not given) | inactive | 37.1 | 85.6 | inactive | 284 | inactive
COc1cc(/C=C(\C#N)c2nc3ccc(C)cc3[nH]2)cc([N+](=O)[O-])c1O | inactive | 25.3 | 61.6 | inactive | 151 | inactive
COc1ccc(OC)c(S(=O)(=O)Nc2ccc(O)c(Sc3ncn[nH]3)c2)c1 | inactive | 48.6 | 65.1 | inactive | 189 | inactive
O=C(Nc1cccc(Cl)c1)Nc1ccnc(-c2cccnc2)n1 | inactive | 33.8 | 72.8 | inactive | 155 | inactive
CCCCn1c(O)c(/C=C/C=C/C=Nc2ccccc2)sc1=S | inactive | 29.8 | 68.3 | inactive | 216 | inactive
Oc1c(CN2CCOCC2)ccc2ccccc12 | inactive | 36.2 | 84.5 | inactive | 250 | inactive
Cc1nc2nc(SCC(=O)O)nn2c(C)c1Cc1ccccc1Cl | inactive | 29.1 | 84 | inactive | 228 | inactive
Cc1cccc(COc2nc3ccccc3cc2C(=O)O)c1 | inactive | 54.8 | 213 | inactive | 52.2 | inactive
COC(=O)c1cccc(NC(=O)c2nn(C)c(=O)c3ccccc23)c1 | inactive | 42.8 | 155 | inactive | 179 | inactive
O=[N+]([O-])c1cc(Cc2ccccc2)cc(C=Nc2ccc(N3CCOCC3)cc2)c1O | inactive | 45.1 | 65.5 | inactive | 0 | inactive
Fc1cccc(Nc2ncnc3[nH]ncc23)c1 | inactive | 30.9 | 72.3 | inactive | 177 | inactive
O=C(COc1ccccc1[N+](=O)[O-])Nc1cc(Cl)ccc1C(=O)O | inactive | 32.7 | 75.6 | inactive | 215 | inactive
CCCc1nc2oc3c(=O)[nH]cnc3c2c2c1CCCC2 | inactive | 35.5 | 79.1 | inactive | 193 | inactive
CCCCCOC(=O)c1ccccc1C(=O)O | inactive | 134 | 220 | inactive | 275 | inactive
Cc1ccccc1OCCn1c(C)c(C(=O)O)c2ccccc21 | inactive | 61.5 | 205 | inactive | 64.3 | inactive
O=C(O)c1ccc(Nc2nc(-c3cc4ccccc4oc3=O)cs2)cc1O | inactive | 29.2 | 74.6 | inactive | 177 | inactive
C/C(=C1/SC(=S)N(CCC(=O)O)C1=O)c1ccc(O)cc1 | inactive | 29.5 | 80.9 | inactive | 254 | inactive
CCOc1ccc2nc(NC(=O)CSc3nc(-c4ccccc4)c(C#N)c(=O)[nH]3)sc2c1 | inactive | 25.1 | 70 | inactive | 240 | inactive
CCOC(=O)CCCCC(=O)c1[nH]c(=O)[nH]c1CSc1nnc2c3cc(Br)ccc3n(C)c2n1 | inactive | 34.4 | 80.3 | inactive | 167 | inactive
